This passage reports AC50 and outcome results from PubChem BioAssay (EPA / NIEHS).

The subject of experiment [1] is rabbit Platelet Activating Factor Receptor (PAF), gene 100354046. The experiment is described as follows: NVS_GPCR_rabPAF: NovaScreen (NVS) G Protein-Coupled Receptor Assay for rabbit Platelet Activating Factor Receptor (PAF) (AID 2283287). The method in brief: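 Rabbit platelet membrane preparation; radioligand displacement read by filter-based scintillation counting 1 h after dosing, loss of signal versus DMSO. Primary screen in duplicate at 25 uM, actives followed up in concentration series.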

For experiment [2], the target named is human Opioid Receptor Delta 1 (Opiate D1), OPRD1 (gene 4985) (UniProt P41143). The experiment is described as follows: NVS_GPCR_hOpiate_D1: NovaScreen (NVS) G Protein-Coupled Receptor Assay for human Opioid Receptor Delta 1 (Opiate D1) (AID 2283280). The method in brief: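 Radioligand displacement on membranes from CHO cells expressing the receptor, read by filter scintillation counting 1 h after dosing. Duplicate single-point screen at 25 uM, then concentration series for actives; loss of signal versus DMSO.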
Chain of human Opioid Receptor Delta 1 (Opiate D1), OPRD1 (gene 4985) (P41143 whole entry, looked up): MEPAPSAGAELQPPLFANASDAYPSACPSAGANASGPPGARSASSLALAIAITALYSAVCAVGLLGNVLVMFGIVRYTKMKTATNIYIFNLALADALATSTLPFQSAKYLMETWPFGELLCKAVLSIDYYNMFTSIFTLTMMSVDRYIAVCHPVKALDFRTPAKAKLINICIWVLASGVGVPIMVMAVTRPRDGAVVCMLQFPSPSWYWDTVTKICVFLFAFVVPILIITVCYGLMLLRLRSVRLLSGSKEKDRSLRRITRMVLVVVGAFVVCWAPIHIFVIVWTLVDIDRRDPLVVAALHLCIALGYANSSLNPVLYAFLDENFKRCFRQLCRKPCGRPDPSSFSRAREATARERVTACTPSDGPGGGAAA

The target of experiment [3] is mouse Cholecystokinin, CCK1 Receptor (CCKA), Cckar (gene 12425) (UniProt O08786). The experiment is described as follows: NVS_GPCR_mCCKAPeripheral: NovaScreen (NVS) G Protein-Coupled Receptor Assay for mouse Cholecystokinin, CCK1 Receptor (CCKA) (AID 2283285). A digest of the protocol: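 Radioligand competitive displacement on mouse pancreatic membranes, 2 h incubation; filter-based scintillation counting, loss of signal versus DMSO. Single-concentration screen at 25 uM in duplicate, actives retested in concentration-response up to 50 uM.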
Chain of mouse Cholecystokinin, CCK1 Receptor (CCKA), Cckar (gene 12425) (O08786 whole entry, looked up): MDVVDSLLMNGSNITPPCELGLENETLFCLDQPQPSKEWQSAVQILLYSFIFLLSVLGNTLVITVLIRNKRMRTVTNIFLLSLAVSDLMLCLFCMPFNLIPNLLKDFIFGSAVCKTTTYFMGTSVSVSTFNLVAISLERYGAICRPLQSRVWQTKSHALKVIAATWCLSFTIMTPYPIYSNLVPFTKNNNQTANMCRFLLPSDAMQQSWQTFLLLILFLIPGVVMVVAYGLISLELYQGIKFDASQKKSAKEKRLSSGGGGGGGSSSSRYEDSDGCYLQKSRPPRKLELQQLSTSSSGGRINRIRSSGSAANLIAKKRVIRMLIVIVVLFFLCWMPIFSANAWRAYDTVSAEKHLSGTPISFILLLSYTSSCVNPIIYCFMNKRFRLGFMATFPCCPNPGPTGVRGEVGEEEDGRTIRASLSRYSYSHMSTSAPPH

In experiment [4] the test system is 5-hydroxytryptamine receptor 2C (pig). The experiment is described as follows: NVS_GPCR_p5HT2C: NovaScreen (NVS) G Protein-Coupled Receptor Assay for pig Serotonin, 5-Hydroxytryptamine Receptor 2C (5HT2C) (AID 2283288). The method in brief: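 Pig choroid plexus membranes; radioligand competitive binding, filter-based scintillation counting, read 1 h after dosing. Primary screen in duplicate at 25 uM; actives then run as concentration series; loss of signal versus DMSO baseline.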

In experiment [5] the target is human Opioid Receptor Mu (Opiate Mu), OPRM1 (gene 4988) (UniProt P35372). The experiment is described as follows: NVS_GPCR_hOpiate_mu: NovaScreen (NVS) G Protein-Coupled Receptor Assay for human Opioid Receptor Mu (Opiate Mu) (AID 2283290).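 Note: hits lower bound tracer signal versus DMSO meaning displacement of the ligand.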 The method in brief: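 CHO-derived receptor protein, cell-free; radioligand displacement, filtration + scintillation counting, read at 2.5 h. DMSO = negative control/baseline. Primary: 25 uM single conc, duplicate; secondary: concentration series.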
Chain of human Opioid Receptor Mu (Opiate Mu), OPRM1 (gene 4988) (P35372 whole entry, looked up): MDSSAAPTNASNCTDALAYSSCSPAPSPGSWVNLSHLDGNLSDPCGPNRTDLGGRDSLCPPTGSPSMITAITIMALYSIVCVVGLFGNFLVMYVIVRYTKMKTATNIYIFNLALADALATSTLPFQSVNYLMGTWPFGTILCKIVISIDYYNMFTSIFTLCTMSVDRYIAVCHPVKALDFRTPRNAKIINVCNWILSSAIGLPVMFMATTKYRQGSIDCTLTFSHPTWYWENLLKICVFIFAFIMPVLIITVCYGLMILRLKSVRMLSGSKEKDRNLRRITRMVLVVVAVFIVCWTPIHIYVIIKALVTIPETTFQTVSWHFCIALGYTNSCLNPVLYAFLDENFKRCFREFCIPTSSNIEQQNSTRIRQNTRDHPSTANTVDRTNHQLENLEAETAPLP

Experiment [6] addresses human Neurotensin Receptor (NTS), NTSR1 (gene 4923) (UniProt P30989). The experiment is described as follows: NVS_GPCR_hNTS: NovaScreen (NVS) G Protein-Coupled Receptor Assay for human Neurotensin Receptor (NTS) (AID 2283279). A digest of the protocol:
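Radioligand displacement on human NTSR1 protein from CHO cells, cell-free, 1 h, filter-based scintillation counting. Primary screen at 25 uM in duplicate; hits rerun in concentration-response up to 50 uM.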

The target in experiment [7] is rat Serotonin, 5-Hydroxytryptamine Receptor (5HT), Non-Selective Binding, Htr1a (gene 24473) (UniProt P19327). The experiment is described as follows: NVS_GPCR_r5HT_NonSelective: NovaScreen (NVS) G Protein-Coupled Receptor Assay for rat Serotonin, 5-Hydroxytryptamine Receptor (5HT), Non-Selective Binding (AID 2283295). A digest of the protocol: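 Radioligand displacement on rat cortical membranes, 1 h incubation, filter-based scintillation counting. Primary duplicates at 25 uM, actives retested in concentration series; loss of signal fitted against DMSO as baseline.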
Chain of rat Serotonin, 5-Hydroxytryptamine Receptor (5HT), Non-Selective Binding, Htr1a (gene 24473) (P19327 whole entry, looked up): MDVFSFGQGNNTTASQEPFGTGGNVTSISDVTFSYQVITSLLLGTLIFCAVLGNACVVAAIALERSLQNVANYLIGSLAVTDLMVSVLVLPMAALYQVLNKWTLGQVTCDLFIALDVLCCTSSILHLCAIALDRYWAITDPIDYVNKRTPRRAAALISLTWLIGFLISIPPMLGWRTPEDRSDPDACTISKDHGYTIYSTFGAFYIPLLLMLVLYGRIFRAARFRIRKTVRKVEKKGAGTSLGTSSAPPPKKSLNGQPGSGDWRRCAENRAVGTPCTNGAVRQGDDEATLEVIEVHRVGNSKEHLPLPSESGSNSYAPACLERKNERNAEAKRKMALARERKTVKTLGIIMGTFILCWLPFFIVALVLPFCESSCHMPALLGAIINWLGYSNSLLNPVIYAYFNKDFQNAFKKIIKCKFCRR

Experiment [8] concerns the target guinea pig Serotonin, 5-Hydroxytryptamine Receptor 4 (5HT4), HTR4 (gene 100135548) (UniProt O70528). The experiment is described as follows: NVS_GPCR_g5HT4: NovaScreen (NVS) G Protein-Coupled Receptor Assay for guinea pig Serotonin, 5-Hydroxytryptamine Receptor 4 (5HT4) (AID 2283294). A digest of the protocol:
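Guinea pig striatal membranes; radioligand competitive displacement, filtration and scintillation counting after 1 h. Primary screen in duplicate at 25 uM; actives then tested in concentration series; loss of binding signal fitted relative to DMSO.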

Experiment [9] has as its target rat Adrenergic Receptor, Alpha 2 (Adra2), Non-selective Binding, Adra2a (gene 25083) (UniProt P22909). The experiment is described as follows: NVS_GPCR_rAdra2_NonSelective: NovaScreen (NVS) G Protein-Coupled Receptor Assay for rat Adrenergic Receptor, Alpha 2 (Adra2), Non-selective Binding (AID 2283299). A digest of the protocol:
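Rat cortical membranes, radioligand competitive displacement read by filter-based scintillation counting 1.25 hours after dosing. Primary screen in duplicate at 25 uM; actives followed up in concentration series.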

Experiment [10] concerns rat Adrenergic, Alpha 1B Receptor (Adra1B), gene 24173. The experiment is described as follows: NVS_GPCR_rAdra1B: NovaScreen (NVS) G Protein-Coupled Receptor Assay for rat Adrenergic, Alpha 1B Receptor (Adra1B) (AID 2283297). A digest of the protocol: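 Rat liver membranes, radioligand displacement with filter-based scintillation detection, 1 h incubation. Primary screen in duplicate at 25 uM; actives retested in concentration series; activity relative to DMSO.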

The target in experiment [11] is guinea pig Bradykinin Receptor B2 (BK2), BDKRB2 (gene 100135486) (UniProt O70526). The experiment is described as follows: NVS_GPCR_gBK2: NovaScreen (NVS) G Protein-Coupled Receptor Assay for guinea pig Bradykinin Receptor B2 (BK2) (AID 2283292). A digest of the protocol: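 Radioligand displacement on guinea pig ileum membranes for 1 h, read by filter-based scintillation counting; loss of signal relative to DMSO. Compounds were screened in duplicate at 25 uM, and those passing the threshold were retested in concentration-response up to 50 uM.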
Chain of guinea pig Bradykinin Receptor B2 (BK2), BDKRB2 (gene 100135486) (O70526 whole entry, looked up): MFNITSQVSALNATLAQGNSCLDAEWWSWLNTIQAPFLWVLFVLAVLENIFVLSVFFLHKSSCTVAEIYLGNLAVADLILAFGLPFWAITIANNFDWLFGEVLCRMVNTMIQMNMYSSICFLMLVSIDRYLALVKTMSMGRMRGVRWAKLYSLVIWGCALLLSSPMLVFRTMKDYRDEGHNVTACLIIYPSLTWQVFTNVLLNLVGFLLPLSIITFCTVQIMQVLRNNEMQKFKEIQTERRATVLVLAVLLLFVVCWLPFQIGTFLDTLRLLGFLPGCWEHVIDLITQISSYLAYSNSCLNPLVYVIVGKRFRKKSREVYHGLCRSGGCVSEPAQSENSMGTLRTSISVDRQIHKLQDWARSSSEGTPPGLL

The subject of experiment [12] is guinea pig Atrionatriuretic Peptide Receptor A (ANPA), gene 100135578. The experiment is described as follows: NVS_GPCR_gANPA: NovaScreen (NVS) G Protein-Coupled Receptor Assay for guinea pig Atrionatriuretic Peptide Receptor A (ANPA) (AID 2283291). A digest of the protocol:
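Radioligand binding to guinea pig cerebellar membranes was measured after 1 h by filter-based scintillation counting. Chemicals were tested in duplicate at 25 uM, with hits run in concentration-response to a maximum of 50 uM. Binding loss was fitted against DMSO.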

Experiment [13] has as its target mouse Cholecystokinin, CCK2 Receptor (CCKB), Cckbr (gene 12426) (UniProt P56481). The experiment is described as follows: NVS_GPCR_mCKKBCentral: NovaScreen (NVS) G Protein-Coupled Receptor Assay for mouse Cholecystokinin, CCK2 Receptor (CCKB) (AID 2283293). A digest of the protocol: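 Radioligand displacement binding on mouse forebrain membranes, 2 h exposure, filter-based scintillation counting. Primary screen in duplicate at 25 uM; actives (e.g. ≥30% inhibition) retested in concentration-response up to 50 uM; loss of binding signal relative to DMSO.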

The target in experiment [14] is rat Adrenergic, Alpha 1, Non-selective Receptor (Adra1), Adra1a (gene 29412) (UniProt P43140). The experiment is described as follows: NVS_GPCR_rAdra1_NonSelective: NovaScreen (NVS) G Protein-Coupled Receptor Assay for rat Adrenergic, Alpha 1, Non-selective Receptor (Adra1) (AID 2283289). A digest of the protocol: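 Rat forebrain membranes; radioligand displacement read by filter-based scintillation counting 1 h after dosing. Primary screen in duplicate at 25 uM; hits (e.g. ≥30% inhibition) rerun as concentration–response to 50 uM max. Fitted versus DMSO.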
Chain of rat Adrenergic, Alpha 1, Non-selective Receptor (Adra1), Adra1a (gene 29412) (P43140 whole entry, looked up): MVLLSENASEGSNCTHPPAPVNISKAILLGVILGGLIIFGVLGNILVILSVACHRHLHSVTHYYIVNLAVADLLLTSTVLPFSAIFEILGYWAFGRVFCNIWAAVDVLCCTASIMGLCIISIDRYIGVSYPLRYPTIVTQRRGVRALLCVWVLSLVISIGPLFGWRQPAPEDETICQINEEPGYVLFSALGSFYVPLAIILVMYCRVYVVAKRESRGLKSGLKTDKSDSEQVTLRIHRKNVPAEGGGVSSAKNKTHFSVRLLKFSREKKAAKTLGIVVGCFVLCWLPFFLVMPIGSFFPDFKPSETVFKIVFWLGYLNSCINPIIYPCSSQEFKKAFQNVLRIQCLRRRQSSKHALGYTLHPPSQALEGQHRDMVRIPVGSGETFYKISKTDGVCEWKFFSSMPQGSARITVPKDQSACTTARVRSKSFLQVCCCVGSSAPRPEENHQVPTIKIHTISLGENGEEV

Structures are written as SMILES. Values joined by “and” are separate entries in the source; they are usually repeats but may differ in a detail not shown here. Identical values can stand only once. Inconclusive results are not listed. Where a structure was tested more than once in an assay, its records may differ in their call. Active and inactive are the calls of the source. Rule for the calls: active = hit-call score of the fitted dose curve at least 0.9, where 1 is the maximum; inconclusive = response in the unintended direction; inactive = score below 0.9.

Chain of guinea pig Serotonin, 5-Hydroxytryptamine Receptor 4 (5HT4), HTR4 (gene 100135548) (O70528 whole entry, looked up): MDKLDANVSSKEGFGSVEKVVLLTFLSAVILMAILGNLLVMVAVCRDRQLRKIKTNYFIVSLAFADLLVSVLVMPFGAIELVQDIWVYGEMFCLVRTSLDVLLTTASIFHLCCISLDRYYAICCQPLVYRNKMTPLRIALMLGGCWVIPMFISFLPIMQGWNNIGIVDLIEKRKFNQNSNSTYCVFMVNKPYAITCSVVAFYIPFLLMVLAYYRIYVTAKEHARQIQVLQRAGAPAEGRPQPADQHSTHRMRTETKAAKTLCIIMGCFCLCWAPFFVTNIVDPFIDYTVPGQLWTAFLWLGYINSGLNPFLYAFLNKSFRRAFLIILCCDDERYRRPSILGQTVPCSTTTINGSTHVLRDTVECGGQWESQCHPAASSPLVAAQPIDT
Chain of human Neurotensin Receptor (NTS), NTSR1 (gene 4923) (P30989 whole entry, looked up): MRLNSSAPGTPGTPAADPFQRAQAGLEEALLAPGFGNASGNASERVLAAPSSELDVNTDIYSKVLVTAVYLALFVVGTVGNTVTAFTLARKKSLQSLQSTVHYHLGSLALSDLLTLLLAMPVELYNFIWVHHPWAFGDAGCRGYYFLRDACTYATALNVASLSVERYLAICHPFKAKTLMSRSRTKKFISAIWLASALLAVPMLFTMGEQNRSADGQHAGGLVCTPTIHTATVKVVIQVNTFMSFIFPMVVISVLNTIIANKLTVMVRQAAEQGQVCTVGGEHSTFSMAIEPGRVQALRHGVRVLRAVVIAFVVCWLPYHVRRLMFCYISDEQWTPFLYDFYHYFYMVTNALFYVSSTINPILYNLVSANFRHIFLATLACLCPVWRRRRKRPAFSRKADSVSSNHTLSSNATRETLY
Chain of mouse Cholecystokinin, CCK2 Receptor (CCKB), Cckbr (gene 12426) (P56481 whole entry, looked up): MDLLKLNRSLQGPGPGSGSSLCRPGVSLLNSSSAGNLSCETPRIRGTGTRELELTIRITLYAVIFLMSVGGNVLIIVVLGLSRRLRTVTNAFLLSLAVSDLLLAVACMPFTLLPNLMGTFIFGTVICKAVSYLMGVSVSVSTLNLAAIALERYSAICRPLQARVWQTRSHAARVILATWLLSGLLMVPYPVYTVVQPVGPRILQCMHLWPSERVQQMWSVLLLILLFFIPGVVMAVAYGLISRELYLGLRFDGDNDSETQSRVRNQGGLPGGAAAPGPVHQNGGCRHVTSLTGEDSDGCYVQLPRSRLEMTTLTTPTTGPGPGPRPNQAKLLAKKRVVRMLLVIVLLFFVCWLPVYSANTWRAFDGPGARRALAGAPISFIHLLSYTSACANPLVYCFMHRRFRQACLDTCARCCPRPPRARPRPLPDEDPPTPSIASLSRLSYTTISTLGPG
Chain of rat Adrenergic Receptor, Alpha 2 (Adra2), Non-selective Binding, Adra2a (gene 25083) (P22909 whole entry, looked up): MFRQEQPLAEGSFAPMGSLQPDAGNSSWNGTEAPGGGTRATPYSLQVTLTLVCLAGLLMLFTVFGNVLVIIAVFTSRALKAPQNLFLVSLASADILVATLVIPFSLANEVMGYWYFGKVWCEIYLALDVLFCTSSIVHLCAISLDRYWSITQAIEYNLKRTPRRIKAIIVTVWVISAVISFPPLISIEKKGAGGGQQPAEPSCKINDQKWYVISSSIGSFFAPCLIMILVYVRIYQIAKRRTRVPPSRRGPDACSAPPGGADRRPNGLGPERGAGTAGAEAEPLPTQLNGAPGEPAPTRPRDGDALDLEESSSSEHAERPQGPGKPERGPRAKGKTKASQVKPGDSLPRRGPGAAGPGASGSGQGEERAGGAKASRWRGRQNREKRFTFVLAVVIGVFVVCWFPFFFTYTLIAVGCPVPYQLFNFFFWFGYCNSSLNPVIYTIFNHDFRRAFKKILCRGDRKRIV

For `CC(C)Oc1cc(-n2nc(C(C)(C)C)oc2=O)c(Cl)cc1Cl`, the half-maximal activity concentration (AC50) in [1] is 9.82 µM (active).

On to `OC(c1ccc(Cl)cc1)(c1cncnc1)c1ccccc1Cl` (centres undefined), for which the AC50 in experiment [2] is 12.5 µM (active).

Turning to `C=CCC1=C(C)C(OC(=O)C2C(C=C(C)C)C2(C)C)CC1=O` (centres undefined), the concentration at half-maximal activity (AC50) in [3] was 25 µM (active) [middle of 4 runs]. The call in experiment [4] and in experiment [5] was inactive.

For the compound `COC(=O)N(OC)c1ccccc1COc1ccn(-c2ccc(Cl)cc2)n1`, in experiment [5], the AC50 was 0.879 µM (active).

Take `COC(=O)C(C)Oc1ccc(Oc2ccc(Cl)cc2Cl)cc1` (centres undefined): the outcome in [6] and in experiment [1] was inactive.

Consider `C=CCC1=C(C)[C@@H](OC(=O)[C@@H]2[C@@H](C=C(C)C)C2(C)C)CC1=O`, for which the AC50 in experiment [3] was 19.9 µM (active); in [1], 25 µM (active). The compound was called inactive in experiment [7].

As for `O=C(Nc1ccccc1)Nc1ccnc(Cl)c1`, the AC50 in [5] is 6.97 µM (active); in [8], 9.9 µM (active); in [7], 17 µM (active); in experiment [9] it was 9.64 µM (active).

Regarding `CCOP(=S)(OCC)SCn1c(=O)oc2cc(Cl)ccc21`, the compound was called inactive in experiment [2] and in experiment [10]. Moreover, the AC50 in [5] was 19.2 µM (active).

In the case of `CCCN(CCC)c1c([N+](=O)[O-])cc(S(N)(=O)=O)cc1[N+](=O)[O-]`, in experiment [11], the result was inactive.

As for `COc1nc(NC(C)C)nc(NC(C)C)n1`, the outcome in experiment [7] was inactive.

As for `Oc1ccccc1-c1ccccc1`, the call in experiment [8] was inactive.

In the case of `Fc1ccc(Oc2ccnc3cc(Cl)cc(Cl)c23)cc1`, the compound was called inactive in experiment [1], in [12] and in experiment [10].

Turning to `C#CCOS(=O)OC1CCCCC1Oc1ccc(C(C)(C)C)cc1` (centres undefined), the call in [6] and in [13] was inactive.

Consider `CO/C=C(/C(=O)OC)c1ccccc1Oc1cc(Oc2ccccc2C#N)ncn1`, for which the AC50 in experiment [2] is 7.95 µM (active); in experiment [1], 13.9 µM (active) and 15.7 µM (active). Further, the outcome in [2], in experiment [3], in [5], in [11] and in experiment [8] was inactive.

For the compound `CCCCOC(=O)c1ccccc1C(=O)OCCCC`, the compound was called inactive in [14].

The term AC50 denotes the concentration at which the activity in the assay is half-maximal.
